A selection: hits, their analogues and other compounds. The true share with any hit is near 6%.
DRD3 antagonist = antagonists of human D3 dopamine receptor; P35462; D3R cells, DiscoveRx beta-arrestin luminescence, antagonist mode; stronger effect = lower value; max response, negative = inhibition, %; hit rate 2.5% among 360,000; AID 652054; in the data active = max response below about -50%; also: % is scaled to controls: 0 for no effect and ±100 for the full control effect
Target sequence (P35462 whole entry, looked up): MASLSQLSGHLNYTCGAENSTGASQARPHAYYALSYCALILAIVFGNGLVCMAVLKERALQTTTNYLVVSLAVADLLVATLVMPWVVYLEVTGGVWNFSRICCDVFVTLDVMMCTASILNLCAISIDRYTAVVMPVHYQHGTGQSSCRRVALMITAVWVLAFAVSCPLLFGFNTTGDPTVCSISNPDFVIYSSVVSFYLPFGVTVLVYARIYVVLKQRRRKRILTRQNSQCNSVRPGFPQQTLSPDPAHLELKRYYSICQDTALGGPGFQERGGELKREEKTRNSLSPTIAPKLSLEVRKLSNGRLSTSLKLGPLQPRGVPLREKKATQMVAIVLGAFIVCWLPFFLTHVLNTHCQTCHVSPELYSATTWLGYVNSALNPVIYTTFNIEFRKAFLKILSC
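Cells expressing the human receptor were seeded at 1500 cells/well, incubated overnight at 37 degrees C in 5% CO2, then exposed to library compounds with dopamine controls for 90 minutes at 37 degrees C before luminescent detection.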
D1 ag = activates the human D1 dopamine receptor | P21728 | HEK293 T-REx D1 cells, calcium flux, agonist mode | activation, % at 2 µM | hit rate 1% among 360,000; in the data active = activation above about 30%; also: 0% is about no effect
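Tetracycline-induced HEK293 TREx D1 cells, force-coupled to calcium signalling, were dye-loaded with a no-wash calcium kit. Compound was pin-added after a 10 s baseline. Fluorescence was read kinetically at 1 cycle/s for 180 s, with calcium rises flagged as agonism.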
D1 potentiator = enhances dopamine response at the human D1 receptor | potentiation, % at 10 µM | HEK293 TREx D1 cells, calcium flux, dopamine EC20 potentiation | hit rate 0.036% among 360,000; in the data active = potentiation above about 30%; also: 0% is about no effect
D1 antagonist = human D1 dopamine receptor antagonism; P21728; HEK293 TREx D1 cells, calcium flux, dopamine EC80; stronger effect = lower value; activity change, negative = inhibition, % at 10 µM; hit rate 3.2% among 360,000; AID 504652; in the data active = activity change below about -30%; also: % is scaled to controls: 0 for no effect and ±100 for the full control effect
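Compound effects on dopamine-evoked calcium signalling were measured in tetracycline-induced HEK293 Trex D1 cells. Dopamine at EC80 followed a 180 s compound pre-read, and fluorescence was tracked kinetically for 180 s more.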
DRD3 agonist = D3 dopamine receptor (human) agonism; P35462; D3R DiscoveRx beta-arrestin cells, luminescence, 90 min; max activation, %; hit rate 0.58% among 410,000; AID 652048; in the data active = max activation above about 30%; also: 0% is about no effect
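Cells at 1500/well, incubated overnight, then treated with pinned compounds (dopamine as control) for 90 min at 37 degrees C. DiscoveRx reagent added for 30 - 60 minutes at room temperature; luminescence read.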
* marks the source's active call; other numbers are inactive results; ! = repeats disagree.

For CC(=O)c1sc2nc(-c3ccc(C)cc3)c3c(c2c1N)CCCC3 the results were DRD3 antagonist 68, D1 ag 4, D1 potentiator -4, D1 antagonist 3 and DRD3 agonist 52*.
Screening Cc1ccc(-n2c(=O)c3sc4ccccc4c3n(CC(=O)NC3CCCC3)c2=O)cc1C returned D1 ag 3, D1 potentiator 0, D1 antagonist -45* and DRD3 agonist 1.
Screening Cc1cc(N2CCN(C)CC2)nc2ccc(NC(=O)c3cccnc3Cl)cc12 returned DRD3 antagonist 0, D1 ag 2, D1 potentiator 30*, D1 antagonist 2 and DRD3 agonist -1.
Screening CCCOc1ccc(-c2nonc2NC(=O)c2cc(OC)c(OC)c(OC)c2)cc1OCCC returned D1 ag 38*, D1 potentiator -2, D1 antagonist -1 and DRD3 agonist -17.
`COc1ccc(-c2nnc(SCC(=O)NC3CCCC3)nc2-c2ccc(OC)c(OC)c2)cc1OC` gave D1 ag 1, D1 potentiator 2, D1 antagonist -7 and DRD3 agonist 3.
Screening CCc1ccc(S(=O)(=O)N2c3ccc(C)cc3C3CN(C)CCC32)cc1 (centres undefined) returned DRD3 antagonist inconclusive, D1 ag 7, D1 potentiator -10, D1 antagonist 1 and DRD3 agonist -20.
Screening CC(C)(C)NC(=O)c1cccc2c1OC(C)(C)C2 returned DRD3 antagonist 9, D1 ag 3, D1 potentiator -1, D1 antagonist -10 and DRD3 agonist 49*.
Screening COc1ccc(C(=O)NC2CC2)cc1OC1CCN(Cc2ccccc2)CC1 returned DRD3 antagonist -5, D1 ag 3, D1 potentiator -17, D1 antagonist -23 and DRD3 agonist -2.
Screening COc1ccc(-n2cc(C(=O)OCc3ccc(F)c(F)c3)c3ccccc3c2=O)cc1 returned D1 ag 1, D1 potentiator -3, D1 antagonist 1 and DRD3 agonist -1.
O=C(c1ccc2c(c1)N(Cc1ccc(F)cc1)C(=O)c1ccccc1S2(=O)=O)N1CCCCC1 was read as D1 ag 5, D1 potentiator 0, D1 antagonist 2 and DRD3 agonist -6.
Screening Cc1ccccc1N1CCN(Cc2ccc(Br)o2)CC1 returned DRD3 antagonist -58*, D1 ag 4, D1 potentiator -10, D1 antagonist -3 and DRD3 agonist -6.
Screening CCC(C(=O)Nc1ccc(C)cc1)c1ccccc1 (centres undefined) returned DRD3 antagonist 3, D1 ag 12, D1 potentiator 0, D1 antagonist 11 and DRD3 agonist -3.
Screening COc1ccc(S(=O)(=O)Cc2ccc(C(=O)NCc3ccc(C)cc3)o2)cc1 returned DRD3 antagonist 11, D1 ag 4, D1 potentiator -5, D1 antagonist 0 and DRD3 agonist 15.
O=C(Nc1ccc2c(c1)OCO2)c1ccc[n+]([O-])c1 was read as DRD3 antagonist -1, D1 ag 0, D1 potentiator 3, D1 antagonist -39* and DRD3 agonist 0.
For CSc1nsc(NC(=O)Cc2ccccc2)n1 the results were DRD3 antagonist 7, D1 ag 9, D1 potentiator 0, D1 antagonist -19 and DRD3 agonist 1.
COc1ccc(C(=O)CC(=O)C(=O)Nc2c(C)cccc2C)cc1 was read as DRD3 antagonist -21, D1 ag 1, D1 potentiator -11, D1 antagonist -9 and DRD3 agonist -14.
Screening COc1ccc(CNCc2ccco2)cc1OCc1ccccc1 returned DRD3 antagonist -21, D1 ag 44*, D1 potentiator -5, D1 antagonist -3 and DRD3 agonist -13.
Cc1c(Cl)cccc1NC(=O)Cn1nc(C(F)(F)F)c2c1CCC2 was read as D1 ag 2, D1 potentiator -4, D1 antagonist -1 and DRD3 agonist -5.
Cc1ccc(-c2nn(-c3ccccc3)cc2/C=N/O)cc1 was read as DRD3 antagonist -53*, D1 ag 58*, D1 potentiator 38*, D1 antagonist -1 and DRD3 agonist -6.
CCCn1c(SCC(=O)O)nc2ccccc21 was read as DRD3 antagonist -21, D1 ag 2, D1 potentiator 1, D1 antagonist -88* and DRD3 agonist -3.
`Cc1ccc(SCc2nc(-c3ccc(C(=O)NCCc4ccc(Cl)cc4)cc3)oc2C)cc1` gave D1 ag 4, D1 potentiator -1, D1 antagonist 2 and DRD3 agonist -7.
Screening CCSc1nc2n(n1)C(c1ccc(CC)cc1)C(C(=O)Nc1ccccc1OC)=C(C)N2 (centres undefined) returned D1 ag 0, D1 potentiator 0, D1 antagonist 15 and DRD3 agonist -4.
CC(C)CC1NC(=O)N(CC(=O)NC2CCCc3ccccc32)C1=O (centres undefined) was read as DRD3 antagonist -22, D1 ag 0, D1 potentiator -2, D1 antagonist -36* and DRD3 agonist 14.
`CC(=O)COc1ccc(-c2csnn2)cc1` gave DRD3 antagonist -24, D1 ag 3, D1 potentiator -1, D1 antagonist 10 and DRD3 agonist -1.
CC(=O)Nc1ccc(N=Cc2c(O)c(C(=O)Nc3ccccc3)cc3ccccc23)cc1 was read as DRD3 antagonist 11, D1 ag 186*, D1 potentiator 4, D1 antagonist -20 and DRD3 agonist 2.
For O=C(COc1cc(Cl)c(Cl)cc1Cl)Nc1cccc(O)c1 the results were DRD3 antagonist 16, D1 ag 3, D1 potentiator 1, D1 antagonist -22 and DRD3 agonist 2.
For CC(=O)N1CCc2cc(S(=O)(=O)CCC(=O)N3CCN(c4ccccn4)CC3)ccc21 the results were DRD3 antagonist 3, D1 ag 0, D1 potentiator -8, D1 antagonist -6 and DRD3 agonist 0.
`CCOc1ccccc1CNC(=O)c1sc2ncccc2c1-n1cccc1` gave D1 ag 4, D1 potentiator -2, D1 antagonist 6 and DRD3 agonist -1.
For COc1cccc(/C=N/Nc2snc(SC)c2C#N)c1O the results were DRD3 antagonist inconclusive, D1 ag 37*, D1 potentiator -1, D1 antagonist -41* and DRD3 agonist 4.
For O=C(Nc1nnc(-c2ccccc2Cl)o1)c1ccc(S(=O)(=O)N2CCCCCC2)cc1 the results were DRD3 antagonist -30, D1 ag 12, D1 potentiator -1, D1 antagonist -7 and DRD3 agonist 4.
Screening Clc1ccc(OCCCCSc2ncccn2)cc1 returned DRD3 antagonist -8, D1 ag 1, D1 potentiator -2, D1 antagonist -11 and DRD3 agonist -4.
`COc1cc(N=c2ssnc2Cl)cc(OC)c1` gave DRD3 antagonist -71*, D1 ag 5, D1 potentiator 3, D1 antagonist -4 and DRD3 agonist -8.

High-throughput results deposited in PubChem BioAssay by National Center for Advancing Translational Sciences (NCATS).
